# Rows were chosen to be rich in hits. Some 19% of all compounds tested hit in one or more screens of this group.
# HT1080 IDH1KD tx = qHTS for induction of synthetic lethality in tumor cells producing 2HG: qHTS for the HT-1080-IDH1KD cell line. 360,000 compounds, 2% hits. Potency, µM (highest dose often 46.1 µM), for inactives: at the top dose activity, negative = toxicity, most hits filed as cytotoxic. HT-1080 IDH1 knockdown viability, ATP luminescence, 48 h;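 also: potency is read from the fitted curve at half-maximal effect; 0% = DMSO wells and -100% = cell-free medium wells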
#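 HT-1080-IDH1KD cells (IDH1 knocked down), 750/well in RPMI with 5% FBS, treated with compound 48 h at 37 degrees C. Viability by CellTiter-Glo luminescence, normalised to DMSO and no-cell wells; concentration-response curves classed.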
# HT1080-NT tox = qHTS for induction of synthetic lethality in tumor cells producing 2HG: qHTS for the HT-1080-NT fibrosarcoma cell line; HT-1080-NT fibrosarcoma viability, CellTiter-Glo ATP luminescence, 48 h; Potency, µM (titrated, usually from 46.1 µM), without a hit: at the highest dose activity, negative = less viability, most hits filed as cytotoxic; 360,000 compounds, 1.6% hits; AID 686970, 2013;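 also: NT is the 2HG producing partner of a matched IDH1 knockdown line; potency is read from the fitted curve at half-maximal effect; 0% = DMSO-treated cells and -100% = media-only wells without cells; nearly all actives have a fitted effect of over 55% in size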
#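 Compounds were tested in concentration-response format on HT-1080-NT cells for 48 hours at 37 degrees C. Cell viability came from CellTiter-Glo luminescence; curves were classified by r2, response magnitude and activity.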
# TDP1 cell noCPT = qHTS for Inhibitors of human tyrosyl-DNA phosphodiesterase 1 (TDP1): qHTS in cells in absence of CPT. DT40 Tdp1-/- hTDP1 cells, no CPT, ATP luminescence, 48 h. Potency, µM (series often up to 46.2 µM), for the others: top-dose activity change, negative = growth inhibition, actives largely listed as inhibitors. 420,000 compounds, 15% hits; also: potency is read from the fitted curve at half-maximal effect; nearly all actives have a fitted effect of over 55% in size
#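 Cells were dispensed at 400 per well, compounds added by pin tool, plates incubated ≥48 hr at 37 °C, then CellTiter-Glo added for 30 min at room temperature before luminescence reading. Line: DT40 Tdp1-/- complemented with hTDP1; camptothecin omitted.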
# IL1B secr inh = qHTS for Inhibitors of Inflammasome Signaling: IL-1-beta AlphaLISA Primary Screen | THP-1 LPS/ATP IL-1B secretion, AlphaLISA, 16 h; active compounds read low | activity change, % at 57.5 µM | 360,000 compounds, 4.7% hits | AID 743279, 2014; in the data active = activity change below about -50%; inconclusive = mostly about -30% to -49%
#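 THP-1 cells pretreated 1 hr with compounds (up to 57.5 uM final), then stimulated with LPS (250 ng/mL final) plus ATP (1.25 mM final); secreted IL-1B measured by AlphaLISA after 16 hr, decreased signal indicating inhibition.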
# TDP1 cell CPT = qHTS for Inhibitors of human tyrosyl-DNA phosphodiesterase 1 (TDP1): qHTS in cells in presence of CPT; chicken DT40 Tdp1-/-;hTDP1 cells + 20 nM CPT, ATP luminescence, 48 h; AID 686979, 2013; 420,000 compounds, 12% hits; Potency, µM (top dose mostly 46.2 µM), for the others: at the top dose activity change, negative = growth inhibition, usual class: inhibitors; also: potency is read from the fitted curve at half-maximal effect; nearly all actives have a fitted effect of over 55% in size
#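 Chicken DT40 Tdp1-/- cells complemented with human TDP1, 400 cells/well, exposed to compounds plus 20 nM camptothecin for at least 48 h at 37 C; viability read as ATP content by CellTiter-Glo luminescence.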
# * = called active by the depositor; ? = inconclusive; . = not tested or not shown; [ ] = remark or other dose. Unless noted, calls follow the shape of the dose curve; as a rule, active = well fitted curve in the direction sought with a large enough effect; inconclusive = small, poorly fitted or top-dose-only effect, or another doubt; inactive = no such curve, though single readings can be large; an effect the other way counts as inactive or inconclusive. Unless noted, % is scaled to controls: 0 for no effect and ±100 for the full control effect.
SMILES,HT1080 IDH1KD tx,HT1080-NT tox,TDP1 cell noCPT,IL1B secr inh,TDP1 cell CPT
CCOC(=O)CNC(=O)N1CCc2ccc(NC(=O)c3ccccc3Cl)cc2C1,-28.2%,-18.9%,8.2µM*,0.0,18.4µM*
COc1cc(OC)cc(C2=Cc3ccccc3C(CC(C)=O)N2c2ccc(C#CCCO)cc2)c1 (stereo unspecified),?,?,?,-19.2,20.6µM*
CCN(C)c1ccc(/C=N\n2nnnc2N)cc1,5.17µM*,?,5.8µM*,44.6,7.31µM*
COC(=O)C1=CN(c2cccc(OCc3ccccc3)c2)C(N)=C(C#N)C1c1cccc(F)c1 (stereo unspecified),0.0%,-2.0%,23.1µM*,-4.8,13µM*
CCCCCC1=C(C(=O)OC)C(C(=O)OCC)N(S(=O)(=O)C(F)(F)F)c2ccccc21 (stereo unspecified),3.9%,9.7%,20.6µM*,12.7,?
O=C(COc1ccc(C(=O)c2ccccc2)cc1)Nc1cccnc1,-25.8%,?,2.91µM*,-17.8,5.17µM*
CCN(CC)S(=O)(=O)c1ccc(C(=O)NCCSc2c(-c3ccc(C)cc3)[nH]c3ccccc23)cc1,.,.,8.2µM*,.,5.8µM*
O=C(CCn1c(=O)[nH]c2ccsc2c1=O)N1CCN(c2ccc([N+](=O)[O-])cc2)CC1,-13.0%,0.4%,?,-20.5,16.4µM*
COc1ccc(-c2cc(-c3ccc(OC)cc3)[nH]n2)cc1,?,19.7%,?,-23.4,?
CN1CCN(C(=O)c2ccc3c(c2)N(Cc2ccccc2)CCS3)CC1,-13.3%,-12.3%,?,-18.7,?
CC(C)c1nc(NCCN2CCOCC2)c(C#N)c2c1COC(C)(C)C2,-0.4%,4.7%,?,-24.7,?
Cn1c(COc2ccccc2)nnc1SCC(=O)c1cccc([N+](=O)[O-])c1,-8.2%[9.24 µM],-26.9%,?,-27.8,?
CCn1c(=O)c2ccccc2n(Cc2ccccc2C)c1=O,-13.9%,-5.2%,?,-9.3,?
COCCN1CCN(c2c3c(nc4cc(-c5cccc(F)c5)nn24)CCC3)CC1,-3.6%,-12.1%,23.1µM*,-17.8,?
Cc1ccc(-n2nc3c(N4CCC(C(=O)NCCc5ccco5)CC4)nnc(C)c3c2C)cc1,?,?,?,-17.8,20.6µM*
O=C(Nc1ccccc1)OCCc1ccccn1,17.4%,16.6%,-3.6%,-21.2,-0.7%
CCCC(=O)NC(c1ccc(Cl)cc1Cl)c1ccc2cccnc2c1O (stereo unspecified),8.2µM*,?,4.61µM*,124.1,4.11µM*
O=C(NCc1ccccc1C(F)(F)F)c1cccc2c1C(=O)c1ccc(N3CCCCC3)cc1S2(=O)=O,0.0%,0.0%,?,24.2,?
COc1cccc(OCc2nnc(SCC(=O)NCc3ccco3)n2C)c1,15.8%,18.3%,-0.8%,-2.6,-2.4%
CCN(CC)c1ccc(N=Nc2ccc(S(=O)(=O)N(C)C)cc2)c(S(=O)(=O)NCC[n+]2ccccc2)c1,.,.,-30.2%,.,-19.9%
Cc1ccc(C(=O)Nc2ccc3nc(SCC(=O)N4CCCc5ccccc54)sc3c2)cc1,.,.,7.31µM*,.,11.6µM*
CCCCN(C(=O)c1cccc2c(=O)c(C)c(-c3ccccc3)oc12)c1ccccc1,?,-21.6%,8.2µM*,0.0,16.4µM*
O=C(NCc1ccccc1)C(C1CC1)n1c(-c2cccs2)nc2ccccc21 (stereo unspecified),10.5%,8.4%,9.2µM*,10.1,10.3µM*
Cc1ccc(NS(=O)(=O)c2ccc(-n3cccn3)cc2)cc1C,-17.8%,-1.2%,?,-7.1,?
CC(NC(=O)C1CCC(C(C)(C)C)CC1)C(c1ccccc1)N1CCOCC1 (stereo unspecified),-0.7%,-0.3%,23.1µM*,4.5,?
SMILES,HT1080 IDH1KD tx,HT1080-NT tox,TDP1 cell noCPT,IL1B secr inh,TDP1 cell CPT
O=C(CCl)N1CCN(C(=O)C2COc3ccccc3O2)CC1 (stereo unspecified),23.1µM*,?,3.66µM*,-94.9*,?
CC(C)(C)C(=O)CN1C(=O)NC(C)(Cc2ccc3c(c2)OCO3)C1=O (stereo unspecified),-0.7%,-8.3%,1.8%,-0.7,6.9%
CCCSc1ncc(Cl)c(C(=O)Nc2ccc(S(=O)(=O)Nc3ncccn3)cc2)n1,-9.0%,-8.5%,-4.8%,-3.7,-6.3%
CC(C)(C)c1ccc(-c2nnc(SCCC#N)n2C2CCCC2)cc1,?,?,18.4µM*,-51.2*,18.4µM*
CCOC(=O)C1CCN(C2=C(NS(=O)(=O)c3ccc(Cl)cc3)C(=O)c3ccccc3C2=O)CC1,-18.3%,-2.6%,?,-9.1,-15.9%
Cn1cc([N+](=O)[O-])c(C(=O)Nc2ccc(-c3nc4ccccc4[nH]3)cc2)n1,?,?,?,-12.0,5.9%
CCN(CC)CCN(C(=O)Cn1nnc(-c2ccc(C)o2)n1)C(C(=O)NC(C)(C)C)c1cccs1 (stereo unspecified),0.6%,-2.0%,-25.9%,-11.4,4.4%
CCn1c(CN2CCN(c3ccc(OC)cc3)CC2)nc2cc(S(=O)(=O)N(C)C)ccc21,-0.4%,-6.0%,?,42.1,20.6µM*
CCc1cc2c(CN3CCN(Cc4ccccc4)CC3)cc(=O)oc2cc1O,-24.7%,-24.0%,18.4µM*,?,16.4µM*
CC1(C)CN(c2ccccc2)N(Cc2ccc(F)cc2)C1=O,-24.7%,-0.4%,9.2µM*,15.9,9.2µM*
COc1ccc(CN2CCN(C(=O)c3cccc4ccccc34)CC2)cc1Br,?,?,?,-64.5*,-5.1%
COC(=O)[C@]12CCCCC=C1N(Cc1ccc3c(c1)OCO3)C(=O)[C@H](CC(=O)NCc1cccc(C(F)(F)F)c1)C2,?,?,?,-18.0,?
CCOC(=O)c1c(Nc2ccc(C)c(C)c2)nnc(-c2ccccc2)c1-c1ccccc1,.,.,16.4µM*,.,?
COc1cccc(NC(=O)C2CCN(S(=O)(=O)c3c(C)noc3/C=C/c3cccs3)CC2)c1,.,.,13µM*,.,?

# Screens (PubChem)
